Screens as filed in PubChem BioAssay.
The list is not random: actives were taken first. Their share in the collection is about 7.9%.
MCF10A rerep – induces DNA re-replication in MCF 10a normal breast cells | MCF 10A DNA re-replication, Hoechst nuclear intensity, 48 h | Potency, µM (highest dose often 46.1 µM), for the others: top-dose activity, positive = re-replication, usual class: activators | 2.9% of 350,000 active; note: % of control where 0% means no effect; nearly all actives have a fitted effect of over 50% in size
HT1080-NT tox – kills 2HG-producing HT-1080-NT fibrosarcoma cells; 1.6% of 360,000 active; Potency, µM (doses to about 46.1 µM), inactives show at the top dose activity, negative = less viability, hits mostly cytotoxic; HT-1080-NT fibrosarcoma viability, CellTiter-Glo ATP luminescence, 48 h; AID 686970;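 note: NT is the 2HG producing partner of a matched IDH1 knockdown line; 0% = DMSO-treated cells and -100% = media-only wells without cells; nearly all actives have a fitted effect of over 55% in size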
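Toxicity toward the 2HG-producing NT line was scored as %Activity, normalised to DMSO and no-cell wells, from CellTiter-Glo luminescence after 48 hours' treatment.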
HT1080 IDH1KD tx – HT-1080 IDH1 knockdown cell toxicity (counter line); HT-1080 IDH1 knockdown viability, ATP luminescence, 48 h; Potency, µM (highest dose often 46.1 µM), inactives show at the highest dose activity, negative = toxicity, most hits filed as cytotoxic; 2% of 360,000 active; AID 686971;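 note: 0% = DMSO wells and -100% = cell-free medium wells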
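Knockdown cells (IDH1KD HT-1080) received compounds 2 h after plating at 750 cells/well and were kept 48 h at 37 °C in 5% FBS RPMI. A CellTiter-Glo luminescence read gave % activity for curve fitting.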
KB-V1 MDR tox – KB-V1 MDR subline cytotoxicity. KB-V1 MDR cells viability, CellTiter-Glo, 72 h. Potency, µM (top dose mostly 46.1 µM), hits mostly cytotoxic. 3.4% of 400,000 active; note: % is set by controls: 0 for no effect and ±100 for the full control effect; nearly all actives have a fitted effect of over 60% in size
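Readout: CellTiter-Glo luminescence, 10 min after addition. Cells: KB-V1 MDR subline, 72 h at 37 degrees C with compound. Analysis: corrected, normalized data fitted to concentration-effect curves.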
KB-3-1 cytotox – kills parental KB-3-1 adenocarcinoma cells | 1.4% of 400,000 active | KB-3-1 viability, CellTiter-Glo ATP luminescence, 72 h | AID 1347075 | Potency, µM (highest dose often 46.1 µM), hits mostly cytotoxic; note: % is set by controls: 0 for no effect and ±100 for the full control effect; nearly all actives have a fitted effect of over 60% in size
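72 h, 37 °C compound treatment of KB-3-1 parental cells; CellTiter-Glo added, 10 min, luminescence read. Data corrected against DMSO-only plates and normalized before curve fitting.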
SW480 rerep – DNA re-replication induction in SW480 cells; SW480 DNA re-replication, Hoechst DNA content imaging, 48 h; Potency, µM (highest dose often 46.1 µM), inactives show at the highest dose re-replication activation, actives largely listed as activators; 1.8% of 340,000 active; note: % of control where 0% means no effect; nearly all actives have a fitted effect of over 55% in size
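Quantitative HTS format with DMSO vehicle controls; 48 hr drug incubation at 37 C, then 40 min Hoechst staining and scanning imager measurement at 405 nm excitation.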
Numbers without * were called inactive; i = inactive; ? = inconclusive; nt = no result shown. Calls come from the whole dose curve; as a rule, active = well fitted curve in the direction sought with a large enough effect; inconclusive = small, poorly fitted or top-dose-only effect, or another doubt; inactive = no such curve, though single readings can be large; an effect the other way counts as inactive or inconclusive. Potency is the fitted concentration of half-maximal effect.

SMILES | MCF10A rerep | HT1080-NT tox | HT1080 IDH1KD tx | KB-V1 MDR tox | KB-3-1 cytotox | SW480 rerep
COc1ccccc1NC(=O)CSc1nc(O)cc(=O)n1-c1ccccc1OC | 15µM* | -17% | -2% | i | i | 11%
O=C1[C@H]2[C@@H](C(=O)N1c1cc(Cl)cc(Cl)c1)[C@]1(C(=O)Nc3ccccc31)N1CCC[C@@H]21 | 29% | -17% | ? | 15µM* | i | -3%
COc1ccc(NC(=O)C2CCN(S(=O)(=O)c3ccc4c(c3)NC(=O)C(C)S4)CC2)cc1 (stereo not given) | ? | ? | ? | i | i | -2%
CCc1cccc(NC(=O)c2ccc3c(=O)n4nc(Nc5ccccc5OC)sc4nc3c2)c1 | nt | nt | nt | i | ? | nt
CC1CCN(C(=O)COC(=O)c2cccc(S(=O)(=O)N(C)c3ccccc3)c2)CC1 | ? | 2% | 2% | 21µM* | i | -6%
COC(=O)[C@@H](NCc1ccc(OC)c(B(O)O)c1)C(C)C | ? | -1% | 1% | i | i | 15%
COc1cc(NC(=O)CSc2ncc(S(=O)(=O)c3ccc(Br)cc3)c(=O)[nH]2)cc(OC)c1 | nt | nt | nt | i | i | nt
Cc1cc(C)n2nc(/C(C#N)=C/c3ccccn3)c(C#N)c2n1 | 6.5µM* | -11% | -9% | i | i | 3.3µM*
O=C(Nc1ccc(-c2nc3ccc(NC(=O)c4cccs4)cc3[nH]2)cc1)c1cccs1 | ? | nt | nt | i | 6.5µM* | ?
Brc1cccc[n+]1CCC[n+]1ccccc1Br | nt | nt | nt | i | ? | nt
Cc1ccc(NC(=O)c2cc3cc(OC(F)(F)F)ccc3[nH]2)cc1 | 0% | 10% | 14% | i | i | -27%
CCOC(=O)C1C(=O)OC(C)(C)C1C(C)C(=O)c1ccc(C)cc1 (stereo not given) | 3% | 6% | -3% | 15µM* | i | -5%
CCOC(=O)N1CCN(c2c(NCc3cccs3)c(=O)c2=O)CC1 | 18µM* | ? | ? | i | 6.5µM* | ?
CN(C)S(=O)(=O)c1ccc2[nH]cc(/C=C/c3nc4ccccc4c(=O)n3-c3ccccc3)c2c1 | ? | ? | ? | ? | i | 3.3µM*
CCc1nnc(NC(=O)c2cnccn2)s1 | 18µM* | 11% | 5% | i | i | 0%
CC(C)[C@@H](CO)NC(=O)c1ccc2c3n(nc2c1)-c1ccccc1CO3 | -1% | ? | ? | i | i | -6%
CCCOc1ccc(-c2cccc(NS(=O)(=O)c3cc(OC)ccc3OC)c2)nn1 | nt | nt | nt | i | i | nt
Cc1nc2nc(C)c(CCC(=O)NCc3ccccc3)c(C)n2n1 | nt | nt | nt | i | i | nt
Cc1nc(Nc2ncc(C(=O)Nc3c(C)cccc3Cl)s2)cc(N2CCN(CCO)CC2)n1 | 19µM* | nt | nt | i | ? | 17µM*
CCN(CC)S(=O)(=O)c1ccc(OC)c(NC(=O)CSCc2c(C)noc2C)c1 | -19% | -8% | -3% | i | i | 3%
COc1ccc(N2CCN(C(=O)CNC(=O)Cc3ccc(Cl)cc3)CC2)cc1 | ? | ? | 21µM* | 10µM* | 15µM* | ?
COc1ccc(CN(C(=O)c2ccc(-c3ccccc3)[nH]2)C(C(=O)NC(C)(C)C)c2ccncc2)cc1 (stereo not given) | 14% | -22% | 15µM* | 12µM* | ? | ?
O=C(NC1c2ccccc2-c2ccccc21)c1ccccc1 | -1% | -3% | -1% | i | i | -7%
CC(C)C[C@@H]1COc2cc(N3CCSCC3)ccc2S(=O)(=O)N1 | nt | 14% | 16% | ? | i | nt
CCc1nnc(NC(=O)CSc2nc(C)cc(C)c2C#N)s1 | ? | 2% | 2% | i | i | 20%
SMILES | MCF10A rerep | HT1080-NT tox | HT1080 IDH1KD tx | KB-V1 MDR tox | KB-3-1 cytotox | SW480 rerep
CCc1ccc(NC2=CC(=O)C(=O)c3ccccc32)cc1 | 9.2µM* | -3% | -3% | 16µM* | 18µM* | 7.3µM*
CS(=O)(=O)c1ccc(Oc2ccc(-c3nnco3)cc2)c([N+](=O)[O-])c1 | -4% | 5% | -2% | ? | ? | -11%
COc1ccc(C(=O)CC(=O)C(=O)Nc2ccccc2Cl)cc1 | 7% | -15% | 5% | i | i | 0%
COc1ccc(/C=C/C(=O)Nc2cc(C)nn2-c2nc3ccccc3n2Cc2cccc([N+](=O)[O-])c2)cc1 | 0% | 2% | 1% | ? | ? | ?
COC(=O)c1ccc(/C=N/Nc2nc(C)c(C)s2)cc1 | 23µM* | 0% | 1% | i | i | ?
CCCCOC(=O)c1ccc(Nc2nc3ccccc3c3nnc(C)n23)cc1 | nt | nt | nt | i | i | nt
Oc1ccccc1C=Nc1cccc2ccccc12 | -2% | -3% | -12% | i | i | -6%
Cc1cccc(NC(=S)NCc2ccc3c(c2)cc(C)n3C)c1C | 13µM* | -2% | -9% | i | ? | ?
O=C(Cn1cc(C(=O)c2ccco2)c2ccccc21)Nc1ccccc1C(F)(F)F | nt | nt | nt | i | i | nt
Cc1cc(C(=O)CS(=O)(=O)c2ccc(F)cc2)cc(C)c1O | -3% | 0% | -1% | i | i | 5%
CCc1c(C)sc(NC(=O)c2cc(-c3cc(OC)ccc3OC)on2)c1C#N | 2.6µM* | 7% | 4% | ? | i | -1%
COc1ccc(S(=O)(=O)Nc2ncccc2C)c2ccccc12 | 3% | -2% | -1% | i | i | 0%
Cn1c(NCc2ccc3occc3c2)nc2cc(-c3ccc(F)cc3)sc2c1=O | nt | 14% | -29% | i | i | nt
CCN1CCN(c2nc3ccccc3nc2C(C#N)S(=O)(=O)c2ccc(C)cc2)CC1 (stereo not given) | 4% | 1% | 22% | i | ? | -4%
Fc1ccc(C2CC(c3cccs3)=NN2c2ccccc2)cc1 (stereo not given) | 3.5µM* | ? | -17% | i | i | ?
COc1cc(N(C)C)c(OC)cc1/C=C1\Cc2ccccc2C1=O | nt | nt | nt | i | i | nt
COc1ccc(-c2cc(C(=O)OC(C)C(=O)c3ccccc3)c3cccc(Cl)c3n2)cc1 (stereo not given) | nt | nt | nt | i | i | nt
